Shown are actives, neighbours in structure and some others; about 6.1% of the full set was active somewhere.
D1 antag = antagonists of human D1 dopamine receptor; HEK293 TREx D1 cells, calcium flux, dopamine EC80; hits give low values; activity change, negative = inhibition, % at 10 µM; 3.2% of 360,000 active; in the data active = activity change below about -30%; note: % is set by controls: 0 for no effect and ±100 for the full control effect
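Cells carrying a force-coupled, tetracycline-inducible human D1 receptor report calcium flux. Each well gets a 10 s baseline, compound with 180 s monitoring, then an EC80 dopamine stimulus with a second 180 s kinetic read.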
DRD3 agonist = activates the human D3 dopamine receptor | 0.58% of 410,000 active | D3R DiscoveRx beta-arrestin cells, luminescence, 90 min | max activation, % | P35462; in the data active = max activation above about 30%; note: 0% is about no effect
Target sequence (P35462 whole entry, looked up): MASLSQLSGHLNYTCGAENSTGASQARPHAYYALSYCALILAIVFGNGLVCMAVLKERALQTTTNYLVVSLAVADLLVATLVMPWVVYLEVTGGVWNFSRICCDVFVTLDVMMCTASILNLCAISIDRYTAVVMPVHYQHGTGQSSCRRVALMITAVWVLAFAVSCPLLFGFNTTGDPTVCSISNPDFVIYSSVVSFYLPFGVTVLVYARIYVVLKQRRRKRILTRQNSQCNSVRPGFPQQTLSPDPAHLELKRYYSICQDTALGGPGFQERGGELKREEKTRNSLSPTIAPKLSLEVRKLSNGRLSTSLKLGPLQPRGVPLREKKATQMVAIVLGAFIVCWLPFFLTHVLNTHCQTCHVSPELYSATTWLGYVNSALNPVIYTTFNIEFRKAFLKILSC
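Cells at 1500/well, incubated overnight, then treated with pinned compounds (dopamine as control) for 90 min at 37 degrees C. DiscoveRx reagent added for 30 - 60 minutes at room temperature; luminescence read.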
D1 PAM = potentiators of human D1 dopamine receptor. HEK293 TREx D1 cells, calcium flux, dopamine EC20 potentiation. AID 504651. P21728. 0.036% of 360,000 active. potentiation, % at 10 µM; in the data active = potentiation above about 30%; note: 0% is about no effect
D1 agonist = activates the human D1 dopamine receptor | P21728 | HEK293 T-REx D1 cells, calcium flux, agonist mode | activation, % at 2 µM | 1% of 360,000 active | AID 504660; in the data active = activation above about 30%; note: 0% is about no effect
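Agonism was scored from calcium flux recorded over 180 s (1 read/s) after pintool compound addition, following a 10-cycle baseline. Cells were inducible force-coupled HEK293 TREx D1, plated overnight at 30 C and loaded with no-wash calcium dye.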
D3 antag = antagonists of human D3 dopamine receptor. max response, negative = inhibition, %. D3R cells, DiscoveRx beta-arrestin luminescence, antagonist mode; hits give low values. 2.5% of 360,000 active. P35462. AID 652054; in the data active = max response below about -50%; inconclusive = no clear call, values can overlap the other calls; note: % is set by controls: 0 for no effect and ±100 for the full control effect
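Cells plated overnight at 1500 cells/well, then exposed to library compounds with dopamine controls for 90 minutes at 37 degrees C. DiscoveRx reagent added for 30–60 minutes at room temperature; luminescence read, quantitative HTS format.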
* marks the source's active call; other numbers are inactive results; u = inconclusive; x = not tested or not shown.

SMILES	D1 antag	DRD3 agonist	D1 PAM	D1 agonist	D3 antag
C[C@H]1CN([C@@H](C)CO)C(=O)CCCn2nncc2CO[C@H]1CN(C)C(=O)c1ccccc1	x	0	x	x	13
CCN(CC(=O)NCc1ccccn1)S(=O)(=O)c1cc(Cl)ccc1Cl	-12	2	-3	5	-5
Cc1cc(C(=O)COC(=O)c2ccc(O)cc2)c(C)n1-c1ccccc1F	-30*	-8	-2	6	-13
CCCCn1nnc(NC(=O)c2ccc(-c3ccccc3[N+](=O)[O-])o2)n1	x	-3	-3	-1	u
CCc1ccc2c(CN3CCc4cc(OC)c(OC)cc4C3)cc(=O)oc2c1	-1	31*	3	2	-20
Oc1ccc(-c2nc3ccccc3s2)c(O)c1	-37*	-3	-2	1	37
CCOc1cc(CNC(=O)c2ccc3c(c2)nc2n3CCCCC2)ccc1OC	0	1	-1	0	x
CCCN1C(=O)/C(=C/c2ccc(N3CCCC3)c(C)c2)NC1=S	x	1	x	x	u
COc1ccc(CC(=O)NCc2nc3cccnc3n2Cc2ccc(F)cc2)cc1OC	9	-22	-2	0	x
O=c1[nH]ncc(N/N=C\c2cccnc2)c1Cl	-1	-7	-23	2	9
COCCNC(=O)C1CC(c2ccc(C(F)(F)F)cc2)=NO1 (centres undefined)	x	0	x	x	0
O=C1C(Cc2ccccc2)Nc2ncnc(N3CCN(c4ccccc4)CC3)c2N1Cc1ccc(Br)cc1 (centres undefined)	x	-55	x	x	-151*
CC1CCN(c2ccc3c(c2)S(=O)(=O)c2cccc(C(=O)NC[C@@H]4CCCO4)c2C3=O)CC1	x	31*	x	x	108
O=C(COc1ccc(Cl)cc1)NCc1nnc(SCC(=O)N2CCCC2)o1	1	0	2	3	4
O=C(O)c1ccc(N2C(=O)c3ccccc3C2=O)cc1[N+](=O)[O-]	x	-14	x	x	-23
CCCCOc1ccc(CONS(=O)(=O)c2ccc(NC(C)=O)cc2)cc1Cl	-11	3	-6	136*	68
CN(CC1CCCN(CCc2cccc(C(F)(F)F)c2)C1)C(=O)c1cc2ccccc2o1 (centres undefined)	-25	-21	-7	3	-74*
CN1CCN(c2ncnc3c2cnn3-c2ccc(Cl)cc2)CC1	-54*	12	-8	15	30
Cc1ccc(SC[C@H](c2ccccc2)N2CCN(CC(C)C)CCC2=O)cc1	2	-68	-6	8	-89*
CCC1(c2ccccc2)NC(=O)N(CC(=O)NNC(=O)c2ccoc2C)C1=O (centres undefined)	12	-3	-5	3	8
Cc1ccc(C)c(CN2C(=O)c3ccccc3Sc3ccc(C(=O)NCc4ccco4)cc32)c1	7	-3	-1	8	x
CCN(CC)c1ccc(/C=N/NC(=O)c2ccoc2C)c(O)c1	1	4	-2	2	-6
O=C(NCC1CCN(S(=O)(=O)c2ccccc2)CC1)Nc1ccc(F)cc1F	-58*	-2	-3	5	-4
Cc1nc2ccccc2n1C1CCN(CC(=O)Nc2ccccc2Br)CC1	-14	10	-5	52*	9
CN(Cc1ccccc1)S(=O)(=O)c1cccc(C(=O)O)c1	-19	10	-3	2	0
SMILES	D1 antag	DRD3 agonist	D1 PAM	D1 agonist	D3 antag
S=c1nn[nH]c2ccccc12	x	85*	x	x	-20
CCN(CC)S(=O)(=O)c1ccc(Cl)c(C(=O)OC2CC(C)OC2=O)c1 (centres undefined)	2	32*	-7	1	12
COc1ccccc1NS(=O)(=O)c1cc([N+](=O)[O-])ccc1N/N=C/c1c(C)[nH]c2ccccc12	24	-33	-9	62*	-52*
Cc1cccc(NC(=S)NC2CC3CCCC(C2)N3Cc2cccs2)c1C (centres undefined)	5	-30	-10	2	-72*
CN1CCCN(C(=O)c2ccc(Cl)s2)CC1	3	-16	-5	5	12
O=C(CNC(=O)c1ccc(Cl)cc1Cl)OCc1ccccc1	-32*	-3	-5	0	5
Cc1ccc(S(=O)(=O)N2CCN(C(=O)c3ccco3)CC2)cc1C	-12	4	-8	1	26
C=C(C)C(=O)Nc1cccc(C2=NOC3(C2)C[C@@H](C(N)=O)N(C(=O)c2cc([N+](=O)[O-])cc([N+](=O)[O-])c2)C3)c1 (some centres undefined)	-16	1	-2	1	1
Cc1ccc(CN2CCN(c3ccccc3)CC2)o1	11	-5	-3	0	u
CCOC(=O)Cc1[nH]nc2c1C(c1ccsc1)C(C#N)=C(N)O2 (centres undefined)	-4	5	2	1	12
O=C(Nc1nnc(SCc2ccccc2Cl)s1)C1COc2ccccc2O1 (centres undefined)	0	-1	1	1	-59*
NCCc1c(-c2ccccc2)n(-c2ccccc2)c2ccccc12	21	-17	1	102*	-26
O=Cc1ccccc1C=O	x	-7	x	x	x
Cc1ccc(CS(=O)(=O)Cc2ccc(C(=O)NCc3cccnc3)o2)cc1	-33*	-3	-1	0	-16
O=C(Nc1cccc2ncccc12)c1ccc(Cl)cc1	0	1	4	3	10
CCC(=O)N1CCc2cc(S(=O)(=O)NC(Cc3ccccc3)C(=O)NCc3ccc(F)cc3)ccc21 (centres undefined)	-12	6	0	-1	x
CCOc1ccc(N=Nc2c(=O)[nH]n3c(=O)cc(C)[nH]c23)cc1	-3	-14	-1	1	-16
CN(CCOc1ccc(Cl)cc1)C(=O)c1cccc(S(=O)(=O)N2CCN(c3ccc(F)cc3)CC2)c1	x	8	x	x	0
CCc1ccc(NC(=S)NC2CC3CCCC(C2)N3Cc2ccccc2)cc1 (centres undefined)	-29	-11	1	20	-109*
Cc1ccc(CNS(=O)(=O)c2ccc3c(c2)NC(=O)CS3)cc1	-34*	-13	-3	6	-14
Cc1onc(-c2ccccc2Cl)c1C(=O)Nc1ccc(N2CCOCC2)cc1	-46*	-10	-6	1	9
CC(C)CC1Nc2ncnc(N3CCN(c4ccccn4)CC3)c2N(Cc2ccccc2)C1=O (centres undefined)	x	-9	x	x	-23
COc1ccc(-c2cnnn2-c2ccc(NC(=O)c3ccc(S(=O)(=O)N4CCCCC4)cc3)cc2)cc1OC	-34*	26	-8	6	27
CCOC(=O)CSc1n[nH]c(-c2cccnc2)n1	x	5	x	x	-23
O=C1C2=C(C(=O)c3ccccc31)C1O[C@](c3ccsc3)(Cc3ccccc31)O2	3	x	-7	1	x
c1cncc(-c2nc(NCc3cccs3)c3ccccc3n2)c1	-3	4	-4	3	10
